# From PubChem
# Shiga toxin inh: blocks Shiga toxin action in Vero cells. inhibition, % at 38.7 µM. 290,000 compounds, 9.2% hits. Vero cells, Shiga toxin protein synthesis inhibition reporter; in the data active = inhibition mostly above about 28%, no sharp cut-off; inactive = mostly below about 43%; also: 0% is about no effect
# Sm TGR block: inhibitors of Schistosoma mansoni thioredoxin glutathione reductase; purified TGR, DTNB reduction, TNB absorbance 405 nm; Potency, µM (series often up to 114 µM), for inactives: top-dose activity change, negative = inhibition, hits mostly inhibitors; 360,000 compounds, 3% hits; AID 485364; active = well fitted inhibition curve with a large enough effect; inconclusive = small, poorly fitted or top-dose-only effect; inactive = no such curve, though single readings can be large or run the other way; also: potency is read from the fitted curve at half-maximal effect; % is scaled to controls: 0 for no effect and ±100 for the full control effect; nearly all actives have a fitted effect of over 60% in size
#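 First, TGR (20 nM dispensed) and NADPH were mixed with compound. Second, a 15 min room-temperature incubation followed. Third, further NADPH and then DTNB were added to start the reaction. Finally, TNB absorbance was monitored kinetically.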
# CHX counter: counter-screen for Shiga toxin inhibitors: cycloheximide protein synthesis inhibition; cell reporter, cycloheximide protein synthesis inhibition counterscreen; max response, %; 300,000 compounds, 12% hits; AID 2314; in the data active = max response mostly above about 13%, no sharp cut-off; inactive = mostly below about 14%; also: read at 38.3 µM for the half of the compounds with a filed dose; 0% is about no effect
# FMDV inh: foot and mouth disease virus antiviral activity | FMDV antiviral cell-based qHTS | Potency, µM (top dose mostly 57.9 µM), for the others: top-dose activity change, negative = inhibition, usual class: inhibitors | 410,000 compounds, 1.2% hits | AID 1159524; calls by dose curve; tested in HEK293T cells; also: read-out not given here; potency is read from the fitted curve at half-maximal effect; % is scaled to controls: 0 for no effect and ±100 for the full control effect; nearly all actives have a fitted effect of over 45% in size
# * hit, by the source's call; ? = inconclusive; . = no result given; [ ] = remark or other dose. A selection: hits, their analogues and other compounds. The true share with any hit is near 12%.
SMILES,Shiga toxin inh,Sm TGR block,CHX counter,FMDV inh
COc1cc(OC)cc(-c2sc3ccc(OC)cc3c2C#CCCO)c1,.,25µM*,.,-7%
CC(C)CC(=O)Nc1ccc2c(c1)oc1ccccc12,167*,-3%,45*,62%
COCc1nnc(NC(=O)c2cc3ccccc3o2)s1,58*,7%,18*,1%
O=C(/C=C/c1cccs1)c1ccco1,.,.,.,19%
CC(=O)Nc1ccc(Oc2ncccn2)cc1,.,-1%,.,.
O=C(CC1N=C2c3ccccc3N=C(SCc3ccccc3F)N2C1=O)NCc1ccc2c(c1)OCO2 (stereo not given),.,1%,.,44%
CCCc1c(C)c2ccc(OCC(C)=O)cc2oc1=O,94*,-1%[11.4 µM],49*,14%
CNC(=O)c1c(NC(=O)c2nc3ccccc3s2)sc2c1CCC2,94*,45µM*,26*,.
O=C(O)/C=C/c1cn(-c2ccccc2)nc1-c1cc2ccccc2oc1=O,41*,-11%,22*,35%
Cc1ccccc1CNC(=O)C1CCC(=O)N(Cc2cccc(F)c2)C1 (stereo not given),6,-7%,-2,10%
Cc1cc(C)c(S(=O)(=O)N2CCC(N3CCN(Cc4ccc(F)cc4)C(=O)C3=O)CC2)c(C)c1,.,4%,.,-1%
CC(/C=N/NC(=O)c1cccc(F)c1)=C\c1ccccc1,104*,13%,51*,5%
Cc1ccc(OCC(=O)Nc2c(C)nn(-c3ccccc3)c2C)c(Br)c1,.,-3%,.,40µM*
O=C(CCc1nc2cccnc2n1Cc1ccccc1)NCc1cccc(Cl)c1,.,-4%,.,-9%
Cc1nc2ccc(-c3nc4ccccc4[nH]3)cc2[nH]1,60*,.,35*,-12%
CS(=O)(=O)N(CC(=O)NC1CCCCC1)Cc1ccc(F)cc1,-2,-1%,-1,-5%
O=C1[C@@H]2[C@@H]3C[C@@H]([C@H]4ON=C(c5ccc(Cl)cc5Cl)[C@@H]34)[C@@H]2C(=O)N1C1CCCCC1,-9,-17%,31*,-18%
COc1ccc(OC)c(NC(=O)c2ccc3c(c2)c(C)c(C)n3Cc2ccc(F)cc2)c1,.,2%,.,-1%
COc1cccc(Cn2c(Oc3cc(C)cc(C)c3)nc3c2c(=O)n(C)c(=O)n3C)c1,.,3%,.,-22%
Cc1ccc(-n2cc(C(=O)Oc3ccc(F)cc3)c3ccccc3c2=O)cc1,.,35µM*,.,-23%
COc1cccc(NS(=O)(=O)c2ccc3c(c2)N(C)C(=O)CC(=O)N3C)c1,.,1%,.,22%
NC(=S)NCCC[C@H](N)C(=O)O,.,.,.,0%[146 µM]
Cc1ccccc1-c1noc(CSc2nc(-c3ccc(F)cc3)cc(=O)[nH]2)n1,.,4%,.,-16%
O=C(CSc1ccc(-c2nc3ccccc3[nH]2)cn1)Nc1ccc(S(=O)(=O)N2CCCC2)cc1,33*,16%,40*,-1%
O=C(CSc1cccc2cccnc12)Nc1ccccc1F,22,-7%,16*,18%
SMILES,Shiga toxin inh,Sm TGR block,CHX counter,FMDV inh
COc1ccccc1CNC(=O)c1cc2c(-c3ccc(Cl)cc3)nn(C)c2s1,.,-1%,.,-22%
Cc1cc(NC(=O)c2ccc(COc3ccccc3Cl)o2)no1,18,-4%,12,-17%
CN(C)C(=O)c1cc(C(=O)c2ccccc2)c[nH]1,24,11%,18*,37%
CCc1ccccc1S(=O)(=O)Cc1ccc(C(=O)NCC2CCCO2)o1 (stereo not given),15,40µM*,8,-12%
O=C(Cc1ccc(Cl)cc1)NCC(c1cccs1)S(=O)(=O)c1ccc(F)cc1 (stereo not given),.,-17%,.,-12%
COc1ccc(Cl)cc1-c1cc2c(c(OC)c1)OCCN(Cc1cccn1-c1nccs1)C2,.,.,.,1%
Cc1cc(/C=C2\C(=O)NC(=O)N(c3ccc(Br)cc3)C2=O)c(C)n1-c1cc(C(=O)O)cc(C(=O)O)c1,3,8.9µM*,1,-3%
O=C(COc1ccc2ccccc2c1)Nc1nccs1,52*,21%,42*,-35%
COc1ccc(N2C(=O)NC(=O)/C(=C/c3ccc([N+](=O)[O-])s3)C2=O)cc1,-7,7.1µM*,10,?
COc1ccccc1Nc1nc(-c2cccnc2)cs1,36*,7%,34*,20%
Cc1ccc2nc(C(F)C(F)(F)F)[nH]c2c1 (stereo not given),44*,-9%,22*,2%
COC(=O)c1ccccc1S(=O)(=O)N(Cc1cc2ccc(OC)cc2[nH]c1=O)CC1CCCO1 (stereo not given),-21,0%,-4,5%
O=C(Nc1ccccc1C(F)(F)F)n1ncc2cc(Cl)ccc21,.,36%,.,15%
COC(=O)c1ccc(/C=C/c2ccc3cccc(OC)c3n2)cc1,-9,-7%,-3,?
O=c1c2[nH]c3cccc(Cl)c3c2ncn1CC1CCCO1 (stereo not given),49*,10%,23*,5%
